Test [1] is described as follows: qHTS assay for small molecule agonists of the p53 signaling pathway (AID 651631; calls by dose curve; further: nearly all actives have a fitted effect of over 15% in size). Put shortly:
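Fluorescence intensity from cleaved LiveBLAzer B/G substrate (2 h, room temperature) served as the signal. Beforehand, HCT-116 reporter cells bearing p53 response elements were treated 16 h at 37 °C with DMSO-dissolved compounds.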
(In general: Quantitative high-throughput screening tests each substance at several concentrations.)

Test [2] can be described thus: qHTS assay for small molecules that induce genotoxicity in human embryonic kidney cells expressing luciferase-tagged ATAD5 (AID 651632). Further: nearly all actives have a fitted effect of over 15% in size. The procedure, abridged: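 Luminescent reporter readout, HEK293T ATAD5-luc line: 16 hr drug exposure (37C, 5% CO2) followed by Amplite, 30 min RT.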
Test [3] in a line: qHTS assay for small molecule agonists of the p53 signaling pathway - cell viability (AID 651633; calls by dose curve;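 further: p53RE-bla HCT reporter cells with a stable beta-lactamase p53 reporter; nearly all actives have a fitted effect of over 30% in size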). The procedure, abridged:
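p53RE-bla cells, seeded at 4,000 per well and rested 5 h at 37 C/5% CO2, received compounds in DMSO for 16 h at 37 C. CellTiter-Glo was then added, and luminescence was read after 30 min at room temperature to gauge cytotoxicity.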

Test [4] in a line: qHTS assay for small molecules that induce genotoxicity in human embryonic kidney cells expressing luciferase-tagged ATAD5 - cell viability (AID 651634; calls by dose curve; further: nearly all actives have a fitted effect of over 25% in size; further: potency means the concentration at half of the fitted maximal effect). The procedure, abridged:
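Viability read: CellTiter-Fluor fluorescence, 30 min at 37C. Cells: HEK293T, luciferase-tagged ATAD5. Exposure: 15.5 hr, 37C, 5% CO2, compound or DMSO vehicle.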

Test [5] can be described thus: qHTS assay for small molecule disruptors of the mitochondrial membrane potential - cell viability (AID 720634; calls by dose curve;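 further: human HepG2 liver cancer cells; nearly all actives have a fitted effect of over 20% in size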). The procedure, abridged:
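HepG2, 1 hr compound, 37 C. ATP luminescence via CellTiter-Glo, 30 min RT, same well as m-MPI.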

Test [6] is described as follows: qHTS assay for small molecule disruptors of the mitochondrial membrane potential (AID 720635). Further: potency means the concentration at half of the fitted maximal effect. Put shortly:
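HepG2 cells (2,000/well) attached overnight at 37C, then took compound for 1 hr at 37C, 5% CO2. Mito-MPS dye was added for 30 min; fluorescence was read at 490/535 nm (monomers) and 540/590 nm (aggregates).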

Test [7] can be described thus: qHTS assay to test for compound auto fluorescence at 590 nm (red) in HepG2 cells (AID 720674). The procedure, abridged: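 Rose Bengal sodium served as the red fluorophore standard. HepG2 monolayers (overnight attachment, MEM with 10% FBS) were exposed to test compounds for 1 hr at 37 C and read at Ex 540/Em 590 nm.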
Test [8] can be described thus: qHTS assay to test for compound auto fluorescence at 535 nm (green) in HepG2 cells (AID 720675).
A short description of test [9]: qHTS assay to test for compound auto fluorescence at 590 nm (red) in HEK293 cells (AID 720679). The procedure, abridged:
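HEK293 cells (2,000/well, 10% dialyzed FBS) attached 4-5 hr, then dosed with compound or DMSO and incubated overnight at 37C, 5% CO2. Red fluorescence read at 540/590 nm, Rose Bengal sodium as reference fluorophore.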

Test [10] is described as follows: qHTS assay to test for compound auto fluorescence at 535 nm (green) in HEK293 cells (AID 720680).
Test [11] is described as follows: qHTS assay to test for compound auto fluorescence at 460 nm (blue) in HEK293 cell free culture (AID 720681). The procedure, abridged: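 Test compounds were pinned into cell-free culture medium (DMEM with 10% FBS) and fluorescence was read directly at Ex/Em 405/460 nm. Signals were expressed as fluorescence equivalents of triamterene, with DMSO vehicle as control.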

Test [12] can be described thus: qHTS assay to test for compound auto fluorescence at 535 nm (green) in HEK293 cell free culture (AID 720682). The procedure, abridged:
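Intrinsic compound fluorescence is measured in culture medium containing 10% FBS, with excitation at 485 nm and detection at 535 nm, referenced to fluorescein.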

Test [13] is described as follows: qHTS assay to test for compound auto fluorescence at 590 nm (red) in HEK293 cell free culture (AID 720683). Put shortly:
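Tox21 10K library compounds were pinned into cell-free DMEM with 10% FBS and fluorescence was read at excitation 540 nm. Activity is expressed as Rose Bengal sodium equivalency.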

Test [14] in a line: qHTS assay to test for compound auto fluorescence at 590 nm (red) in HepG2 cell free culture (AID 720684). The procedure, abridged:
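Red fluorescence (540 nm excitation, 590 nm emission) was measured after compound transfer into cell-free MEM supplemented with 10% FBS. Values are equivalencies against Rose Bengal sodium.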

A short description of test [15]: qHTS assay to test for compound auto fluorescence at 460 nm (blue) in HepG2 cell free culture (AID 720685). The procedure, abridged: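 Compound (23 nL) or DMSO pinned into cell-free MEM with 10% FBS; blue fluorescence read at 405/460 nm excitation/emission, expressed as auto-fluorescence equivalency to triamterene.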
The nature of test [16]: qHTS assay to test for compound auto fluorescence at 535 nm (green) in HepG2 cell free culture (AID 720686).
A short description of test [17]: qHTS assay to test for compound auto fluorescence at 460 nm (blue) in HepG2 cells (AID 720687). Put shortly: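 Cells (2,000/well in MEM with 10% FBS) attached overnight at 37 C, then were exposed to compound or DMSO for 1 hr at 37 C, 5% CO2. Fluorescence read at Ex/Em 405/460 nm, expressed as triamterene-equivalent signal.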
Test [18] has as its target Glucocorticoid receptor (Homo sapiens) (UniProt P04150). In words: qHTS assay to identify small molecule agonists of the glucocorticoid receptor (GR) signaling pathway (AID 720691; active means well fitted activation curve with a large enough effect in the signal ratio in the repeat runs, not every such curve was filed as active; the % refers to the signal ratio). Conditions: GR-bla HeLa, beta-lactamase reporter ratio, 18 h; activation: at 62.4 µM (top of the series). Put shortly:
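qHTS in GR-bla HeLa cells: 4 h settling at 37 C/5% CO2, 18 h compound incubation at 37 C, 2 h LiveBLAzer B/G FRET substrate at room temperature, fluorescence intensity measured.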

The nature of test [19]: qHTS assay to test for compound auto fluorescence at 460 nm (blue) in HEK293 cells (AID 720678). The procedure, abridged: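 HEK293 cells (2,000/well, medium with 10% dialyzed FBS) attached 4-5 hr, then exposed to compound overnight at 37C, 5% CO2. Blue fluorescence read at 405/460 nm, with triamterene as reference fluorophore.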
Test [20] addresses Glucocorticoid receptor (Homo sapiens) (UniProt P04150). In words: qHTS assay to identify small molecule antagonists of the glucocorticoid receptor (GR) signaling pathway (AID 720692; active means well fitted inhibition curve with a large enough effect in the signal ratio in the repeat runs, not every such curve was filed as active; the % refers to the signal ratio). Put shortly:
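Inhibition of glucocorticoid signalling is measured in HeLa cells with a GRE-controlled beta-lactamase reporter; cells are co-treated with compound and 5 nM dexamethasone (final) for 18 h before FRET substrate readout.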

Results filed as inconclusive are left out. Activity calls are given as the source filed them. Unless noted, the call rests on the fitted dose curve; in most records, active means well fitted curve in the direction sought with a large enough effect in the repeat runs; inconclusive means weak or mixed curves; inactive means no such curve, though single readings can be large; an effect the other way counts as inactive or inconclusive.

Glucocorticoid receptor (Homo sapiens), sequence (P04150 whole entry, looked up): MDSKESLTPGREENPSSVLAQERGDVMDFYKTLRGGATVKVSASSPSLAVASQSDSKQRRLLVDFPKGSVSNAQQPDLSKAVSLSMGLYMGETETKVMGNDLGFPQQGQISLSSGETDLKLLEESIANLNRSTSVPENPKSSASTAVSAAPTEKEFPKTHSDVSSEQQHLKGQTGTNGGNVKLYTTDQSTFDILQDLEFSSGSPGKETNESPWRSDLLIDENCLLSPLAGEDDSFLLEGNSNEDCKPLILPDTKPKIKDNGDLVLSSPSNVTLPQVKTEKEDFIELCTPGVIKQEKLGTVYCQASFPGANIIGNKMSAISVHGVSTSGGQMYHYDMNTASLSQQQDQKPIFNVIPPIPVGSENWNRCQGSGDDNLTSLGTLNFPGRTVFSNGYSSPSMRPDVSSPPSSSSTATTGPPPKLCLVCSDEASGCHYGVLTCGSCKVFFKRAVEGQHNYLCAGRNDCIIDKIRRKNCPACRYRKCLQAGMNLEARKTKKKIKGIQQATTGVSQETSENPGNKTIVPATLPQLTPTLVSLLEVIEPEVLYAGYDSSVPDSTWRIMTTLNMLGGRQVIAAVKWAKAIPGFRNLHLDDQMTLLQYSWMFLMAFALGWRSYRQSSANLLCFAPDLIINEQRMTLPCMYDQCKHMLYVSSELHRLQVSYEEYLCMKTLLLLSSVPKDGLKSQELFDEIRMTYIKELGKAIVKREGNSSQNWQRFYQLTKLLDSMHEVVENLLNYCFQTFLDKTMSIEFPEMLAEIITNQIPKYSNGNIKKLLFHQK

`C=C(C)C(=O)O[C@H]1C[C@@H]2CC[C@@]1(C)C2(C)C`: the Potency entry in [1], in test [3], in test [4], in [5] and in test [6] was “inactive” throughout. In addition, the molecule was called inactive in [2], in test [7], in [8], in test [9], in [10] and in [11]. Further, the call in test [12], in test [13], in [14], in test [15], in test [16] and in [17] was inactive.
Regarding `Fc1ccc(Br)cc1`, the Potency result in [1], in test [3], in test [4], in test [5], in test [6] and in [18] was “inactive” in each case. For the same molecule, the molecule was called inactive in [2], in test [7], in test [8], in test [10], in [11] and in [12]. Further, the result in test [13], in test [14], in [15], in test [16] and in test [17] was inactive.
For `c1ccc2c(c1)ccc1ccccc12`, the Potency result in test [1], in test [3], in test [4], in test [5] and in test [18] was “inactive” in each case. In addition, the molecule was called inactive in test [2], in test [7], in test [8], in test [19], in [9] and in test [10]. Further, the molecule was called inactive in [11], in test [12], in test [13], in test [14], in test [15] and in [16]. The outcome in test [17] was inactive. For the same molecule, the Potency in test [6] was 59.5 µM (active).
For the molecule `C=CCOC(=O)c1ccccc1C(=O)OCC=C`, the Potency entry in test [1], in test [3], in [4] and in test [5] was “inactive” throughout. Besides, the result in [2], in test [7], in test [8], in test [19], in [10] and in test [11] was inactive. For the same molecule, the molecule was called inactive in test [12], in test [13], in test [14], in test [15], in test [16] and in [17].
Consider `ON=C1CCCCC1`, for which the Potency entry in test [1], in test [3], in test [4], in [5], in test [18] and in test [20] was “inactive” each time. The result in test [2], in [7], in test [8], in test [19], in test [10] and in test [11] was inactive. Further, the call in [12], in [13], in test [14], in test [15], in [16] and in [17] was inactive.
Turning to `CCCCC(CC)COC(=O)CS` (centres undefined), the Potency entry in test [1], in [3], in test [4], in test [5], in test [6] and in test [18] was “inactive” in each case. Further, the call in test [2], in test [7], in test [8], in test [19], in [10] and in test [11] was inactive. Also, the result in [12], in [13], in [14], in test [16] and in [17] was inactive.
Regarding `Nc1cc([N+](=O)[O-])ccc1O`, the Potency entry in [1], in test [3], in [5] and in test [18] was “inactive” in each case. The result in test [2], in test [7], in test [8], in [9], in test [10] and in [11] was inactive. Besides, the call in test [12], in [13], in [14], in test [15], in test [16] and in test [17] was inactive. In addition, the Potency was 24.3 µM (active) in test [4] and 27.3 µM (active) in test [6].
Take `CC(=O)Nc1cccc(O)c1`: the Potency result in test [1], in test [3], in test [4], in test [5] and in test [6] was “inactive” each time. The outcome in test [2], in [7], in test [8], in test [19], in test [10] and in [11] was inactive. For the same molecule, the molecule was called inactive in test [12], in [13], in [14] and in test [16].
For `CC(=O)c1ccccc1`, the Potency entry in [1], in test [3], in test [4] and in test [5] was “inactive” throughout. The result in [2], in test [7], in test [8], in [19], in test [9] and in [10] was inactive. Moreover, the call in test [11], in [12], in test [13], in test [14], in test [15] and in test [16] was inactive. Moreover, the result in test [17] was inactive.

For the origin of these results see PubChem BioAssay (Tox21).
